Measurements published in PubChem BioAssay AID1053143 (Broad Institute, 2014).
Among all 3,400 compounds or so, about 120 (3.5%) were called active. The rule behind the calls is not given here. Not all results are given here. Measured potencies and affinities stand elsewhere.

Assay: HepG2 cell cytotoxicity, dose response, cytotoxicity control, ATP luminescence, cherry-pick, activator set 2 (AID 1053143)
Details: HepG2 viability, CellTiter-Glo ATP luminescence, 72 h; series mostly up to 26 µM; activity change, negative = cytotoxicity: at the top concentration

SMILES | activity change, negative = cytotoxicity
O=C(/C=C/c1ccco1)Nc1cccnc1 | -4.29% (inactive)
COc1ccccc1/C=C/C(=O)Oc1cccc2cccnc12 | -14.1% (inactive)
CCc1ccc(NC(=O)c2cccnc2)cc1 | 4.52% (inactive)
CS(=O)(=O)N1CCc2nc(-c3ccccc3)sc2C1 | 0.131% (inactive)
Cc1ccc(/C=N/NC(=O)c2ccco2)cc1 | 7.95% (inactive)
O=C(Nc1ccccc1F)Nc1ccccc1F | 15.9% [at 12 µM] (inactive)
Cc1ccc(CCC(=O)Nc2ccccc2F)s1 | 22.1% (inactive)
CCCC(=O)Nc1sc(C(=O)Nc2cccc(N)c2)c(C)c1C(=O)OC | -11.7% (inactive)
COc1ccc(NC(=O)c2c(NC(=O)CCC(=O)O)sc(-c3ccccc3)c2C)cc1 | -7.68% (inactive)
c1ccc(Cn2c(-c3ccco3)nc3nc4ccccc4nc32)cc1 | -16.9% (inactive)
Cc1scc(C(=O)N/N=C/c2ccc(Cl)s2)c1C | -1.2% (inactive)
COc1ccc(-c2cn3cccc(C)c3n2)cc1Br | -4.83% (inactive)
C=CCSc1cc(C)nc2c(-c3ccccc3)cnn12 | -26% (inactive)
Cc1cc(C)n(-c2cc(C(C)(C)C)nc3c(-c4ccccc4)cnn23)n1 | -9.79% (inactive)
CC(C)(C)c1cc(NCCCn2ccnc2)n2ncc(-c3ccccc3)c2n1 | -19.6% (inactive)
O=c1c2ccccc2nc2c3ccccc3c(NCc3ccccn3)nn12 | -3.53% [at 6 µM] (inactive)
CN(C)c1ccc(C#Cc2ccc3cc(CCCO)oc(=O)c3c2)cc1 | 1.77% (inactive)
Cc1ccc(-n2nc3c(n2)/C(=N/O)CC/C3=N\O)cc1 | -13.2% (inactive)
CCCCCC(=O)Nc1nc2ccccc2[nH]1 | -10% (inactive)
Cc1ccc(-c2csc(NC(=O)c3cccc(C)c3)c2C(=O)O)cc1 | -4.95% (inactive)
N/C(=N\OC(=O)COc1ccccc1)c1ccccn1 | -7.81% (inactive)
CCCCNc1c(-c2ccc(SC3CCCCC3)cc2)nc2ccccn12 | -6.41% (inactive)
O=c1[nH]c(/C=C/c2ccc(Br)cc2)nc2ccccc12 | -13.3% [at 12 µM] (inactive)

SMILES | activity change, negative = cytotoxicity
c1ccc([C@H]2CN3C(=N2)Sc2ccccc23)cc1 | -21.7% [at 12 µM] (inactive)
O=C(NC1CCCC1)c1cc(-c2ccc(Cl)cc2)on1 | -11.1% (inactive)
O=C(NC1CCCCC1)c1cc(-c2cccs2)on1 | -1.19% (inactive)
COc1cc2nn(-c3ccccc3N)nc2cc1OC | -9.19% (inactive)
Cc1csc(NC(=O)Nc2cccc(Cl)c2)n1 | -9.02% (inactive)
CCOC(=O)c1sc(NC(=O)C2CCC2)cc1C | -22.4% (inactive)
CCOC(=O)c1sc(NC(=O)Nc2ccc(Cl)cc2)nc1C | -4.05% [at 12 µM] (inactive)
Cc1ccc(NC(=O)c2sccc2C)nc1 | -18% (inactive)
Cc1ccc(C(=O)/C=C/Nc2ccccc2C(N)=O)cc1 | -20.8% (inactive)
Cn1cccc1C(=O)Nc1ccc(N2CCOCC2)cc1 | -18.9% (inactive)
COc1cccc2nc3cc(C)c(C)cc3nc12 | -12.1% (inactive)
CCCC1CCC(c2ccc(OCC)cc2)=CC1=O (stereo not given) | -5.38% (inactive)
Cc1ccc2nc(SCC(=O)c3ccc(O)cc3O)[nH]c2c1 | -3.55% (inactive)
Fc1ccccc1COc1ccc(/C=N/n2cnnc2)cc1 | -11% (inactive)
Fc1ccccc1Cn1nnc(-c2ccc3c(c2)OCO3)n1 | -26.9% (inactive)
CCN1C(=O)S/C(=C\c2ccc(N3CCOCC3)cc2C)C1=O | 21.6% (inactive)
Cn1c(=NC(=O)c2cnccn2)sc2ccccc21 | -11.9% (inactive)
O=C(Nc1nc2c(F)cccc2s1)c1ccco1 | -9.02% (inactive)
Cc1sc(NC(=O)C2CCCCC2)c(C#N)c1-c1ccccc1 | -2.58% (inactive)
COc1ccc2oc(C(=O)Nc3ccccn3)c(C)c2c1 | -22.9% (inactive)
CCOc1ccc2oc(C(=O)Nc3nccs3)c(C)c2c1 | -0.418% (inactive)
COc1ccc(N=C2SC(CC(=O)Nc3ccccc3)C(=O)N2Cc2ccco2)cc1 (stereo not given) | -1.28% (inactive)
